Activity calls are given as the source filed them. Unless noted, no rule for the calls is given here.
Key:
[1] = tested on: Wnt5a (protein binding on small-molecule microarray); test: Wnt5a binders on small-molecule microarray, primary screen, biophysical, 635/667 nm fluorescence (AID 1142); settings: 635 nm fluorescence, higher = more signal;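 also: fluorescence read at 667 nm with signal to noise per printed feature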
[2] = cell viability in Huh7 cells, primary screen, cytotoxicity control for HCV replication inhibitor project, CellTiter-Glo luminescence, basal, 48 h (AID 1143); settings: Huh7 HCV replicon, higher = more signal, called active from +8 up or from −8 down;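 also: Huh7 hepatoma cells carrying a hepatitis C replication reporter with no stimulus; test concentration not given here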
[3] = P. aeruginosa biofilm formation inhibitors, primary screen, PAO1 strain, BacTiter-Glo luminescence, LB-PBS (AID 1144); settings: 12 h, higher = more signal
[4] = CREB reporter modulators without forskolin, primary screen, cell-based, PC12, CRE-LacZ reporter, unstimulated (AID 1145); settings: no forskolin, luminescence, 4.5 h, higher = more signal, called active from +8 up or from −8 down
[5] = CREB reporter modulators under forskolin, primary screen, cell-based, PC12, CRE-LacZ reporter, forskolin-stimulated (AID 1146); settings: luminescence, 4.5 h, higher = more signal, called active from +8 up or from −8 down;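 also: PC12 cells with 6xCRE LacZ reporter stimulated by forskolin 10 µM; beta-galactosidase reporter signal reflecting CREB driven transcription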
[6] = molecular target: Streptavidin (Streptomyces avidinii) (UniProt P22629); test: streptavidin binders on small-molecule microarray, primary screen, artefact control for SMM compound annotation, biophysical, 635/667 nm fluorescence (AID 1147); settings: streptavidin binding, higher = more signal;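 also: signal reflects streptavidin binding to arrayed compounds as a control protein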
[7] = small-molecule binders of probe aInhba, primary screen, biochemical, small-molecule microarray, 635/667 nm fluorescence (AID 1148); settings: higher = more signal;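 also: score merges 667nm spot fluorescence with signal-to-noise for antibody binding to printed compounds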
Torsin-1A (Homo sapiens) [8] = molecular target: Torsin-1A (Homo sapiens) (UniProt O14656); test: torsin A binders from cell lysate, primary screen, small-molecule microarray, wild-type, 635/667 nm (AID 1149); settings: COS7 hTOR1A-WT lysate, 635 nm fluorescence, higher = more signal
Torsin-1A (Homo sapiens) [9] = molecular target: Torsin-1A (Homo sapiens) (UniProt O14656); test: small-molecule binders of mutant TOR1A in lysate, primary screen, cell lysate, small-molecule microarray, COS7 lysate, 635/667 nm fluorescence (AID 1150); settings: COS7 hTOR1A mutant lysate, 635 nm fluorescence, higher = more signal;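 also: score pools 667 nm emission and signal to noise measuring lysate protein binding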
[10] = tested on: Sonic hedgehog protein (Shh); test: small-molecule binders of Shh protein, primary screen, biochemical, small-molecule microarray, 635/667 nm fluorescence (AID 1151); settings: small-molecule microarray binding, 635 nm fluorescence; higher = more signal;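 also: Shh protein binding to compounds spotted on small-molecule microarray slides; score combines spot fluorescence intensity with signal-to-noise across triplicate slides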

Chain of Streptavidin (Streptomyces avidinii) (P22629 whole entry, looked up): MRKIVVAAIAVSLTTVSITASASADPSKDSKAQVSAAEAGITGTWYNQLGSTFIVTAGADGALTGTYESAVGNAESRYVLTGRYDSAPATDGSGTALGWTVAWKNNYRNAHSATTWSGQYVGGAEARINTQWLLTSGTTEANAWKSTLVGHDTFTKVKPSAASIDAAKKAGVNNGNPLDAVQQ
Chain of Torsin-1A (Homo sapiens) (O14656 whole entry, looked up): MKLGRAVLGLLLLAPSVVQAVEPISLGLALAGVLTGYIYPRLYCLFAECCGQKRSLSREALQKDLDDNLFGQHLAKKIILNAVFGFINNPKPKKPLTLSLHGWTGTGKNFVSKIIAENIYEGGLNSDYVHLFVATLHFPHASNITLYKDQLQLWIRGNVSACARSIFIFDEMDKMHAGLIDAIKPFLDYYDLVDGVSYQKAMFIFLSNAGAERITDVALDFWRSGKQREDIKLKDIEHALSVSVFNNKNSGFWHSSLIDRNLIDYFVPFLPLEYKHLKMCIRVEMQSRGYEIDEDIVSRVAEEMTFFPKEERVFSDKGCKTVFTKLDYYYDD

| Compound | composite z-score [1] | z-score [2] | z-score [3] | z-score [4] | z-score [5] | composite z-score [6] | composite z-score [7] | composite z-score (Torsin-1A (Homo sapiens) [8]) | composite z-score (Torsin-1A (Homo sapiens) [9]) | composite z-score [10] |
| --- | --- | --- | --- | --- | --- | --- | --- | --- | --- | --- |
| O=C(CS)NCCCCCCNC(=O)[C@H]1C[C@H]2C(=O)NCC(=O)N2[C@H]1c1cccc(OCCO)c1 | 0.497 | -2.15 (inactive) | -0.525 (inactive) | 0.0084 (inactive) | -0.963 (inactive) | -0.127 | -0.226 | 0.168 | 0.442 | 1.54 |
| COC(=O)Cn1c(C(=O)N(C)C)cc2c1C[C@H]1CN(C(=O)c3ccccc3)[C@@](Cc3ccccc3)(C(=O)OC)[C@@H]21 | 0.135 | -0.273 (inactive) | -0.334 (inactive) | -0.189 (inactive) | -0.637 (inactive) | 0.822 | 0.105 | 0.263 | 0.541 | -0.535 |
| CCCCN1CC=CC23O[C@@H]4C=CCCOC(=O)C4[C@H]2C(=O)N(CCO)[C@@H]3C1=O (stereo not given in full) | -0.213 | 0.142 (inactive) | -0.892 (inactive) | -1.45 (inactive) | -0.34 (inactive) | -0.434 | -0.0405 | -0.856 | -0.508 | 1.71 |
| O=C1NC(=O)C2C1C=CC(C(O)C(c1ccccc1)c1ccccc1)N2Nc1ccccn1 (stereo not given) | 0.367 | 0.604 (inactive) | -0.725 (inactive) | -0.898 (inactive) | -0.804 (inactive) | -0.0787 | 0.096 | 0.675 | 1.06 | 0.676 |
| C=CCNC(=O)[C@@H]1[C@H]2C(=O)O[C@H](c3ccccc3)[C@H](c3ccccc3)N2[C@H](c2ccc(OCCO)cc2)[C@@]12C(=O)Nc1ccc(C#CCNC(N)=O)cc12 | 0.0977 | 0.414 (inactive) | 0.0575 (inactive) | 0.155 (inactive) | 0.0297 (inactive) | 0.987 | -0.0195 | 0.564 | 0.19 | 0 |
| COCCOC(=O)N1C(=O)[C@@]2(c3cc(C#CCC(C(=O)OC)C(=O)OC)ccc31)[C@H](C(N)=O)[C@H]1C(=O)O[C@H](c3ccccc3)[C@H](c3ccccc3)N1[C@@H]2c1ccccc1OCCO | -0.0211 | -6.46 (inactive) | -2.59 (inactive) | -1.84 (inactive) | -2.42 (inactive) | 1.09 | -0.0259 | 0.0139 | 0.212 | 1.9 |
| CCCCCN1CC=CC23O[C@@H]4/C=C\CCCOC(=O)C4[C@H]2C(=O)N(CCO)[C@@H]3C1=O (stereo not given in full) | -0.243 | -2.03 (inactive) | -2.97 (inactive) | -1.98 (inactive) | -0.508 (inactive) | -0.666 | -0.183 | 0.642 | 1.58 | 0.0256 |
| [N-]=[N+]=NCc1ccccc1C[C@@]1(C(=O)NCCN2CCOCC2)N=C(c2ccc(OCCCO)cc2)O[C@@H]1c1ccccc1 | 0.366 | -3.38 (inactive) | 0.505 (inactive) | 2.72 (inactive) | 0.847 (inactive) | 1.11 | 0.302 | 0.271 | 0.57 | 0.34 |
| COCCCNC(=O)[C@]1(Cc2ccccc2N=[N+]=[N-])N=C(c2ccc(OCCCO)cc2)O[C@@H]1c1ccccc1 | 0.637 | -3.94 (inactive) | 0.542 (inactive) | 1.76 (inactive) | -1.66 (inactive) | 1.58 | 0.974 | 0.303 | 1.09 | -0.223 |
| Cc1c(NC(=O)/C(C#N)=C/C=C/c2ccc([N+](=O)[O-])cc2)c(=O)n(-c2ccccc2)n1C | 0.388 | -0.997 (inactive) | 1.12 (inactive) | 0.829 (inactive) | 0.732 (inactive) | 1.32 | 0.0301 | 0.321 | 0.468 | 0.569 |
| O=C(N1CCOCC1)[C@]1(CCS(=O)(=O)c2ccccc2)N=C(c2ccc(OCCCO)cc2)O[C@@H]1c1ccccc1 | 0.308 | -2.3 (inactive) | 0.863 (inactive) | 1.1 (inactive) | 0.711 (inactive) | 0.947 | 0.212 | 0.46 | 0.77 | -0.19 |
| C=C(COC)/C(=C/C[C@@H](OC(=O)c1ccncc1)c1ccccc1OCCO)c1cnc2ccccc2c1 | 1.09 | -3 (inactive) | 1.45 (inactive) | 18.2 (active) | 1.24 (inactive) | 1.93 | 0.0422 | 0.113 | 1.15 | 2.07 |
| Cc1ccc(N2C(=O)c3ccccc3[C@@H](C(=O)NCCN3CCOCC3)[C@@H]2c2ccc(CO)cc2)nc1 | -0.275 | 0.209 (inactive) | -0.479 (inactive) | 0.145 (inactive) | -0.479 (inactive) | -1.42 | 0.0051 | -2.75 | -1.65 | 0.179 |
| CCCCN1CC=CC23O[C@@H]4/C=C\CCC(C)OC(=O)C4[C@H]2C(=O)N(CCO)[C@@H]3C1=O (stereo not given in full) | -0.122 | -1.08 (inactive) | -1.31 (inactive) | -0.627 (inactive) | -0.0432 (inactive) | -1.52 | -0.0494 | 2.84 | 2.94 | -0.0956 |
